Results taken from PubChem BioAssay (NCI).
The panel holds about 79,000 compounds, 15% with a hit somewhere; the sample as a whole holds those more often. Unmarked numbers belong to inactive results. Calls of active or inactive are those of the source. Cut-off read from the data, not from the text of the source: active = growth inhibition above about 70%; inactive = the rest.

How the values were obtained:
[1] = NCI Yeast Anticancer Drug Screen. Data for the rad50 strain (AID 155);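 note: 0% = growth of vehicle-only cultures of the same strain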; details: S. cerevisiae rad50 strain growth inhibition; at 50.0 µM; stronger effect = higher value
In short: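 Cells are treated with compound, grown, and their growth is then scored against vehicle-only cultures of the same repair-deficient yeast strain.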

[2] = NCI Yeast Anticancer Drug Screen. Data for the mec2-1 strain (AID 157); details: S. cerevisiae mec2-1 strain, at 50.0 µM, stronger effect = higher value
In short: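 Strain: mec2-1 (DNA repair/cell cycle alteration). Compound exposure, then growth measured; inhibition expressed relative to vehicle.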

[3] = NCI Yeast Anticancer Drug Screen. Data for the sgs1 mgt1 strain (AID 161);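 note: 0% = growth of cultures given vehicle only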; details: S. cerevisiae sgs1 mgt1 strain, at 50.0 µM, stronger effect = higher value
In short: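 Inhibition of yeast growth, normalised to vehicle-treated controls, is reported for a strain bearing genetic alterations in DNA damage repair.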

[4] = NCI Yeast Anticancer Drug Screen. Data for the cln2 rad14 strain (AID 165);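 note: 0% = growth equal to vehicle treated cultures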; details: S. cerevisiae cln2 rad14 strain, at 50.0 µM, stronger effect = higher value
In short: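 Compounds are applied to the cln2 rad14 yeast strain, and growth is then compared with that of vehicle-treated cultures to give inhibition.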

[5] = NCI Yeast Anticancer Drug Screen. Data for the bub3 strain (AID 167); details: S. cerevisiae bub3 mutant strain, at 50.0 µM, stronger effect = higher value
In short: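 Part of a panel of yeast mutants defective in DNA damage repair or cell cycle regulation. Each strain is grown with compound, and inhibition is calculated relative to solvent-treated cultures.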

[6] = NCI Yeast Anticancer Drug Screen. Data for the mlh1 rad18 strain (AID 175); details: S. cerevisiae mlh1 rad18 strain growth inhibition; at 50.0 µM; stronger effect = higher value
In short: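 Read-out is yeast growth inhibition, calculated against vehicle-only controls. The compound was applied to a strain engineered with DNA damage repair alterations.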

| Structure (SMILES) | growth inhibition [1] | growth inhibition [2] | growth inhibition [3] | growth inhibition [4] | growth inhibition [5] | growth inhibition [6] |
| --- | --- | --- | --- | --- | --- | --- |
| COC(=O)[C@H](Cc1c[nH]c2ccccc12)NP(=O)(O)OCC1C=CC(n2cc(C)c(=O)[nH]c2=O)O1 (some centres not stated) | -8.5% | -7.75% | -9.6% | 6.8% | -13.1% | -49.7% |
| Nc1[nH]n(-c2ccccc2)c(=O)c1C1c2ccccc2Sc2ccccc21 | 8.7% | 11.2% | 16.4% | -66.6% | 15.2% | 16.2% |
| C1=CC(=C(c2ccccc2)c2ccccc2)C=C1 | -17.1% | -16.9% | -4.5% | -19.2% | -2.75% | -1.9% |
| Cc1ccc(NC(=O)c2ccccc2N)cc1 | -0.9% | -8.5% | -0.95% | -16.8% | -12.4% | 18% |
| Cc1cc(NCCN(C(C)C)C(C)C)nc(Nc2nc3ccc(Cl)cc3[nH]2)n1 | -13% | -16.5% | -10.2% | -45.2% | 1.95% | -44.5% |
| COc1ccc(/C(O)=C/c2nc3cccc([N+](=O)[O-])c3[nH]c2=O)cc1 | 20.2% | -14.8% | 2.3% | -14.1% | -35.4% | 17.7% |
| COC(=O)C(Cc1c[nH]c2ccccc12)NP(=O)(O)OCC1OC(n2cc(F)c(=O)[nH]c2=O)CC1O (configuration not stated) | -31.4% | -17.1% | -38.5% | -9.2% | -24.7% | -16.1% |
| OCC(O)C(O)C(O)C(O)C(OCc1ccccc1)OCc1ccccc1 (configuration not stated) | 11.3% | 7.55% | -23.6% | -12.7% | 5.1% | 9.85% |
| Cn1c(=O)c2c(n(C)c1=O)n1c(=O)c3ccccc3nc1n2C | 12.9% | 2.3% | -15.6% | -7.1% | -7.3% | -6.55% |
| COc1ccc(C2=NN(C(C)=O)c3nc4ccccc4nc3O2)cc1 | -25.2% | -28.8% | -20% | -5.9% | -24.6% | -12.6% |
| COc1cc(OC)cc(C(=O)NN)c1 | 19% | -2.2% | 5.1% | 17.4% | 0.5% | -18.6% |
| COC(=O)C1OCOC2C(CO)OCOC12 (configuration not stated) | 6.8% | 23.1% | -1.5% | -49.4% | 2.8% | -7.85% |
| CC1=CC(C)S(=O)(=O)C1 (configuration not stated) | -38.4% | -46.2% | -89.1% | -5.7% | -57.8% | -16.7% |
| CCCCCC(=O)NCCCOC | -20% | 10.8% | -0.35% | -46.4% | -13.7% | -8.9% |
| CN(C)CC1CCC(CN(C)C)C1=NO (configuration not stated) | 13.7% | -2.55% | -4.1% | 7.4% | -1.5% | 6.45% |
| N#CC(C#N)=C1C=Cc2ccccc2O1 | 27.9% | -1.35% | 0.9% | 5.15% | -1.4% | 43.9% |
| Cc1c(O)ccc2c(O)c(NC(=O)c3ccc4c(c3)CCC(C)(C)O4)c(=O)oc12 | 4.95% | -22.9% | 7.95% | -95.5% | -21.5% | 21.1% |
| C=C1C(=O)SC(=NCc2ccccc2)N1C | 24.4% | 16.4% | 19.9% | 19.9% | 0% | 25.8% |
| c1ccc(CN2C3C4N(Cc5ccccc5)C2C2N(Cc5ccccc5)C(C(N2Cc2ccccc2)N4Cc2ccccc2)N3Cc2ccccc2)cc1 | 10.1% | 2.35% | 21.9% | 3.2% | 11.8% | -3.6% |
| CNC(CCNCCc1ccccc1)CNCCc1ccccc1 (configuration not stated) | 44.1% | 4.8% | 22.8% | 3.85% | 5.7% | 22.2% |
| CC1=NC2(CCCCC2)N(Cl)C(=O)C1SC#N (configuration not stated) | -45.2% | -72.3% | -23.8% | -27.6% | -13.8% | -27.4% |

| Structure (SMILES) | growth inhibition [1] | growth inhibition [2] | growth inhibition [3] | growth inhibition [4] | growth inhibition [5] | growth inhibition [6] |
| --- | --- | --- | --- | --- | --- | --- |
| N#CCc1ccccc1-c1ccccc1 | 2.45% | -8.2% | 11.4% | -45.5% | 5.6% | -9.75% |
| O=C(O)C1Cc2c([nH]c3ccccc23)C(c2ccccc2)N1 (configuration not stated) | 1.3% | 11.1% | 10.8% | -56.6% | -16.8% | 14.4% |
| CCC(=O)/C=C/c1cc(OC)c(OC)c(OC)c1 | 7.15% | -24.9% | -4.4% | -36.9% | -9.1% | 2.4% |
| CCCCOCCOC(=O)Nc1cccc(Cl)c1 | 35% | 30.7% | 51.1% | -11.6% | -0.3% | 2.15% |
| CSc1ccc(NC(=O)Nc2ccccc2C(F)(F)F)cc1 | 2.05% | -3.25% | 18.4% | -9.85% | 34.5% | 27% |
| CCCCCCCCCCCCCCOc1ccc(S(=O)(=O)/N=C(\N)NC(N)=NCCCCCCCCCC)cc1 | 30.2% | -9.6% | 10.2% | -21.1% | -2.2% | 2.15% |
| CC(C)c1ccc(N=Nc2ccc(N(C)C)cc2)cc1 | 4.2% | 1.85% | -4.55% | -17.9% | -4.7% | -5.65% |
| O=C1c2ccccc2C(=O)N1C/C(Cl)=C/Cl | -21.9% | -6.5% | -11.4% | -3.65% | 8.75% | -22.6% |
| O=C(Nc1cccc(C(F)(F)F)c1)OCCOc1ccc(Cl)cc1 | 99.2% (active) | 99.3% (active) | 99.2% (active) | 98% (active) | 99% (active) | 98% (active) |
| N#CCC(=O)N/N=C\C(O)C(O)C(O)C(O)CO (configuration not stated) | 0.1% | 2.6% | -10.8% | -1.45% | 4.5% | 11.1% |
| c1ccc(CCc2ccccn2)nc1 | 22.9% | 0.8% | -13.6% | 7.2% | 9.5% | 1.45% |
| c1ccc2c(c1)oc1ccc3nsnc3c12 | 7.25% | -7.45% | 13.8% | -1.45% | 20.1% | -10.3% |
| CC(C)(C)OC(=O)CC1(C)NC(C(=O)O)C(C)(C)S1 (configuration not stated) | 13.3% | -0.65% | -10.9% | -9.75% | 14.8% | 10.8% |
| O=c1cc(CNC2CC3CCC2C3)[nH]c(=O)[nH]1 (configuration not stated) | 7.35% | -1.2% | -4.25% | -3.45% | 0.2% | -0.2% |
| NNC(=O)c1cccc(C(=O)NN)n1 | 6.25% | 4.9% | 8.55% | 5.85% | 31.1% | 15.1% |
| Cc1cc(Cc2cc(C)c(NC(=O)C(=O)C3CCC4=C(SC5C=CC=CC5N4)C3=O)c(C(C)C)c2)cc(C(C)C)c1NC(=O)C(=O)C1CCC2=C(SC3C=CC=CC3N2)C1=O (configuration not stated) | -15.8% | -13.6% | -8.1% | 15.2% | 15.3% | -28.1% |
| NC(=O)C1CCCN(C2OC(COP(=O)(O)OP(=O)(O)OCC3OC(n4cnc5c(N)ncnc54)C(OP(=O)(O)O)C3O)C(O)C2O)C1 (configuration not stated) | 5.85% | -15.1% | 15.2% | 1.5% | 16.3% | -0.9% |
| CC(=O)c1cc(C)ccc1Br | 7.2% | 6.65% | -16.3% | 0.5% | -7.85% | 7.35% |
| COc1cc(-c2ccc(N=C=O)c(OC)c2)ccc1N=C=O | -4% | -27.4% | 9.8% | -5.7% | 29.9% | -8.15% |
| CC(C)(C)OC(=O)C1CCC/C1=N/Nc1ccc([N+](=O)[O-])cc1[N+](=O)[O-] (configuration not stated) | -38.3% | -46% | 10.3% | 24.2% | 20.7% | -11.6% |
| O=C1c2ccccc2C(=O)N1CC(O)COCc1ccccc1 (configuration not stated) | -17.8% | -25.8% | -31.7% | -15.9% | 25.6% | -6.55% |
